From PubChem BioAssay (NCATS) come the findings set out here.

SMILES strings stand for the structures. Inconclusive results are not listed. Activity calls are given as the source filed them. The call rests on the fitted dose curve; in most records, active means well fitted inhibition curve with a large enough effect; inconclusive means small, poorly fitted or top-dose-only effect; inactive means flat fitted curve, though single readings scatter.

Assay in all cases: qHTS profiling for inhibitors of Plasmodium falciparum proliferation (AID 504749); further: nearly all actives have a fitted effect of over 60% in size
Details in all cases: P. falciparum in erythrocytes, SYBR Green DNA, 72 h; series mostly up to 28.7 µM

The test system of assay [1] is ATS189. The essentials: (§1)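 P. falciparum-infected erythrocytes (0.3% parasitemia, 2.5% hematocrit final) were exposed to compounds for 72 h at 37 C in 5% CO2, then lysed with SYBR Green buffer overnight at room temperature; parasite DNA fluorescence was normalized to artemisinin and DMSO controls.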
Assay [2] has as its system ATS95. In a few lines:
as §1

Assay [3] deals with C2A. The essentials: as §1
Assay [4] has as its system CP185. The essentials: as §1
In assay [5] the test system is CP191. In a few lines:
as §1

In assay [6] the test system is CP192. In a few lines:
as §1

Assay [7] relates to CP194. The essentials:
as §1

Assay [8] relates to CP201. In a few lines: as §1
Assay [9] deals with CP203. In a few lines:
as §1

Assay [10] relates to CP211. In a few lines:
as §1

Assay [11] has as its system CP215. In a few lines:
as §1

Assay [12] has as its system CP217. The essentials:
as §1

Assay [13] concerns CP237. In a few lines:
as §1

Assay [14] deals with CP238. The essentials: as §1
In assay [15] the test system is CP247. The essentials: as §1
Assay [16] concerns CP250. The essentials: as §1
The test system of assay [17] is CP252. In a few lines: as §1
Assay [18] relates to CP256. The essentials:
as §1

The subject of assay [19] is CP260. The essentials: as §1
Assay [20] has as its system CP262. In a few lines: as §1
Potency means the concentration at half of the fitted maximal effect.

`Nc1ccc(C(=O)NCC(=O)O)cc1`: the Potency result in [1], in [2], in [3], in assay [4], in assay [5] and in assay [6] was “inactive” in each case. Moreover, the Potency entry in assay [7], in [8], in assay [9], in [10], in assay [11] and in assay [12] was “inactive” throughout. In addition, the Potency entry in assay [13], in assay [14], in assay [15], in [16], in assay [17] and in assay [18] was “inactive” each time. The Potency result in [19] and in [20] was “inactive” in each case.
On to `Nc1nc(N)c(-c2ccccc2)s1`, for which the Potency result in [1], in assay [2], in assay [3], in assay [4], in [5] and in assay [6] was “inactive” throughout. Moreover, the Potency result in assay [7], in [8], in [9], in assay [10], in assay [11] and in [12] was “inactive” in each case. Further, the Potency entry in assay [13], in assay [14], in [15], in assay [16], in assay [17] and in [18] was “inactive” throughout. In addition, the Potency entry in [19] and in assay [20] was “inactive” throughout.
As to `O=C(Nc1cccc(C2=NCCN2)c1)Nc1cccc(C2=NCCN2)c1`, the Potency is 2.82 µM (active) in assay [1]; 5.01 µM (active) in assay [2]; 5.01 µM (active) in assay [3]; 4.47 µM (active) in assay [4]; 1.12 µM (active) in [5]; 15.1 µM (active) in assay [6]. Moreover, the Potency in [7] was 15.1 µM (active); in assay [8], 13.5 µM (active); in assay [9], 15.1 µM (active); in assay [10], 13.5 µM (active); in [11], 12 µM (active); in [12], 3.55 µM (active). Further, the Potency in assay [13] is 6.31 µM (active); in assay [14], 6.31 µM (active); in assay [15], 2.82 µM (active); in assay [16] it was 3.55 µM (active); in [17], 3.16 µM (active); in assay [18], 0.708 µM (active). Moreover, the Potency in assay [19] is 2.51 µM (active); in assay [20] it was 4.78 µM (active).
Take `C[C@@H](O)[C@H]1C(=O)N2C(C(=O)O)=C(S[C@@H]3CN[C@H](CNS(N)(=O)=O)C3)[C@H](C)[C@H]12`: the Potency result in assay [1], in assay [2], in assay [3], in assay [4], in assay [5] and in assay [6] was “inactive” each time. The Potency result in [7], in [8], in assay [9], in assay [10], in assay [11] and in assay [12] was “inactive” each time. The Potency entry in assay [13], in assay [14], in assay [15], in assay [16], in [17] and in [18] was “inactive” each time. The Potency entry in assay [19] and in [20] was “inactive” each time.
Regarding `CCOc1cc(OCC)c(C(=O)CCC(=O)O)cc1OCC`, the Potency result in assay [1], in assay [2], in assay [3], in [4], in assay [5] and in [6] was “inactive” in each case. Besides, the Potency entry in assay [7], in assay [8], in assay [9], in assay [10], in [11] and in assay [12] was “inactive” throughout. The Potency entry in assay [13], in assay [14], in assay [15], in assay [16], in assay [17] and in assay [18] was “inactive” in each case. In addition, the Potency result in [19] and in [20] was “inactive” throughout.
As for `O=C(NCCc1c[nH]c2ccccc12)c1cccnc1`, the Potency result in [1], in assay [2], in assay [3], in assay [4], in assay [5] and in [6] was “inactive” throughout. For the same compound, the Potency result in assay [7], in assay [8], in assay [9], in assay [10], in assay [11] and in assay [12] was “inactive” in each case. The Potency result in assay [13], in assay [14], in assay [15], in [16], in assay [17] and in [18] was “inactive” each time. Moreover, the Potency result in assay [19] and in assay [20] was “inactive” each time.
For `Nc1ccc(S(=O)(=O)NCc2ccccc2)cc1`, the Potency entry in assay [1], in assay [2], in [3], in [4], in assay [5] and in assay [6] was “inactive” throughout. In addition, the Potency entry in assay [7], in [8], in assay [9], in assay [10], in assay [11] and in assay [12] was “inactive” throughout. The Potency entry in assay [13], in assay [14], in [15], in assay [16], in assay [17] and in [18] was “inactive” throughout. Moreover, the Potency result in [19] and in assay [20] was “inactive” in each case.
As to `CCNC(=O)NCc1cccc(Cl)c1`, the Potency result in assay [1], in assay [2], in assay [3], in [4], in [5] and in assay [6] was “inactive” in each case. The Potency entry in assay [7], in [8], in assay [9], in assay [10], in assay [11] and in [12] was “inactive” in each case. The Potency result in [13], in [14], in assay [15], in [16], in assay [17] and in [18] was “inactive” each time. Besides, the Potency result in assay [19] and in assay [20] was “inactive” in each case.
As for `C=C[C@@]1(C)CC(=O)[C@]2(O)[C@@]3(C)[C@@H](O)CCC(C)(C)[C@@H]3[C@H](O)[C@H](OC(C)=O)[C@@]2(C)O1`, the Potency result in assay [1], in assay [2], in assay [3], in assay [4], in assay [5] and in assay [6] was “inactive” each time. Moreover, the Potency result in assay [7], in [8], in [9], in assay [10], in assay [11] and in assay [12] was “inactive” each time. The Potency result in assay [13], in [14], in [15], in assay [16], in [17] and in assay [18] was “inactive” throughout. Also, the Potency entry in [19] and in assay [20] was “inactive” each time.
Consider `CCOC(=O)c1ccc(N)cc1`, for which the Potency result in assay [1], in assay [2], in [3], in assay [4], in assay [5] and in assay [6] was “inactive” each time. Further, the Potency result in assay [7], in assay [8], in assay [9], in [10], in assay [11] and in assay [12] was “inactive” in each case. Besides, the Potency entry in assay [13], in assay [14], in assay [15], in assay [16], in assay [17] and in assay [18] was “inactive” each time. The Potency result in assay [19] and in assay [20] was “inactive” each time.
For the compound `CC(C)CCCC(C)N` (stereo not given), the Potency entry in assay [1], in assay [2], in assay [3], in [4], in assay [5] and in assay [6] was “inactive” in each case. Further, the Potency entry in [7], in assay [8], in assay [9], in assay [10], in assay [11] and in [12] was “inactive” throughout. The Potency entry in [13], in assay [14], in assay [15], in assay [16], in [17] and in [18] was “inactive” each time. Besides, the Potency result in assay [19] and in assay [20] was “inactive” throughout.
In the case of `CCCCNC(=O)NS(=O)(=O)c1ccc(N)cc1`, the Potency entry in [1], in assay [2], in [3], in [4], in assay [5] and in assay [6] was “inactive” in each case. Moreover, the Potency result in assay [7], in [8], in assay [9], in [10], in [11] and in assay [12] was “inactive” in each case. Further, the Potency result in assay [13], in [14], in assay [15], in [16], in assay [17] and in assay [18] was “inactive” throughout. The Potency entry in assay [19] and in [20] was “inactive” in each case.
